Results as given in PubChem BioAssay (NCI).
The panel holds about 83,000 compounds, 20% with a hit somewhere; the sample as a whole holds those more often.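 Note: values are percent growth. 100 is the growth of untreated cells, values between 100 and 0 indicate rising inhibition; between -100 and 0 indicates cell death.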 A number with no mark means an inactive call. Calls of active or inactive are those of the source. The calls were made as follows: active = growth percent below 10; inactive = the rest.

Legend:
Assay in all cases: NCI-60 one-dose screen, 48 h (100 = growth as untreated, 0 = no growth, -100 = all killed)
BT-549 breast = settings: 10 µM unless noted
MDA-MB-435 melanoma = settings: 10 µM unless noted
SW-620 colon = settings: 10 µM unless noted
MCF7 breast = settings: 10 µM
HCT-116 colon = settings: 10 µM unless noted
HCC-2998 colon = settings: 10 µM unless noted
KM12 colon = settings: 10 µM unless noted

SMILES	growth (BT-549 breast)	growth (MDA-MB-435 melanoma)	growth (SW-620 colon)	growth (MCF7 breast)	growth (HCT-116 colon)	growth (HCC-2998 colon)	growth (KM12 colon)
COc1ccc2c(c1)C=C1CSCC3=Cc4cc(OC)ccc4OC13O2	30.8%	-40% (active)	33.2%	19.7%	9.24% (active)	9.67% (active)	16.6%
O=C(Cn1cc(COc2ncnc3c2cnn3-c2ccccc2)nn1)Nc1ccccn1	94%	98%	102%	90.4%	98.2%	120%	100%
CCOC(=O)C(CC(=O)O)=C(C(=O)OCC)C(=O)OCC	122%	103%	105%	92%	99.8%	104%	103%
Cc1ccc(Cc2cnc(NC(=O)CN3C(=O)/C(=C\c4ccccc4)SC3=S)s2)cc1	117%	107%	107%	95.8%	103%	105%	103%
COc1ccc2sc3c(NCCCN)nc4ccccc4c3c(=O)c2c1	82.1%	-79% (active)	-75% (active)	-74.2% (active)	-84.1% (active)	-67.1% (active)	-54.6% (active)
COc1cccc(/C=C/C(=O)c2c(C)nc3ccccc3c2/C=C/c2ccccc2)c1OC	29.4%	15.1%	13.2%	13.9%	4.08% (active)	41.1%	26.6%
COc1ccc(/C=C2\NC(=O)NC2=O)cc1O	94.1%	94.7%	109%	100%	89.3%	107%	102%
Nc1nc(-c2cnccn2)nn1-c1nc2ccccc2s1	104%	103%	105%	83.8%	93%	101%	101%
O=C(Nc1ccc(N2CCNCC2)cc1)c1[nH]ncc1Nc1cc(Oc2ccccc2)ncn1	17.5%	35.8%	-65.5% (active)	-0.204% (active)	-33.6% (active)	-18.1% (active)	-78% (active)
COc1cc2cc3c(=O)n4c(cc5cc(OC)ncc54)c(=O)n3c2cn1	106%	110%	105%	95.4%	100%	106%	105%
COc1ccc(CSc2nnc(SCC(=O)Nc3ccc(Cl)cc3)s2)cc1	69%	67.2%	52%	63.8%	70.8%	72.6%	44.8%
COC(=O)/C(CCC=C(C)C)=C1\[C@@H](OC(C)=O)C[C@@]2(C)[C@H]1C[C@@H](O)[C@H]1[C@@]3(C)CC[C@H](NCCO)[C@@H](C)[C@@H]3CC[C@@]12C	114%	98.9%	97%	98.8%	105%	106%	103%
CN1C(=O)N(C)C2(c3ccccc3)OC(=S)NC12c1ccccc1 (configuration not stated)	94.1%	103%	111%	91.8%	94.8%	106%	91.9%
COc1cc2nc(NC3CCC3)nc(NC3CCN(C(C)C)CC3)c2cc1OC	72.5%	-48% (active)	38.7%	29.5%	48.1%	22.7%	62.9%
O=C(Nc1ccc(N2CCNCC2)cc1)c1[nH]ncc1Nc1cc(C2CC2)ncn1	42.9%	50.6%	33.1%	37%	14.6%	46.3%	21.1%
O=C1NC(=O)C(=Cc2cn(Cc3cn(Cc4ccc(Cl)cc4Cl)nn3)c3ccccc23)C(=O)N1	91.7%	94.9%	92.1%	80%	91.3%	117%	98.3%
CCCSC1=NC2C(N(CC)C(=O)N2CC)N1/N=C/C=C/c1ccccc1[N+](=O)[O-] (configuration not stated)	30.7%	-30.1% (active)	37.3%	21.8%	7.28% (active)	15%	14.9%
COc1cc(CNC(=O)Cc2ccccc2)ccc1OCc1cn(-c2ccc(F)cc2)nn1	99.8%	98.4%	109%	91.8%	102%	106%	108%
O=C(NN1C(=O)CSC1c1ccc(Cl)cc1)c1[nH]c2ccc(F)cc2c1-c1ccccc1 (configuration not stated)	50.9%	44.9%	77.8%	14.6%	31.6%	6.69% (active)	44.8%
Cc1cccc2c(=O)c3c(sc12)c(NCCN)nc1ccccc13	72.1%	-93.9% (active)	-77.6% (active)	-82.1% (active)	-93.9% (active)	-77.8% (active)	-90.5% (active)
Oc1c(C(Nc2ccccn2)c2cccc(Oc3ccccc3)c2)ccc2cccnc12 (configuration not stated)	-74.5% (active)	-90.1% (active)	-88% (active)	-83% (active)	-85.3% (active)	-84.5% (active)	-89.9% (active)
CCOc1cc(Cl)c(C(C)NC(=O)c2cccc(OC)c2)cc1OCC (configuration not stated)	-27.7% (active)	-28.6% (active)	-50.9% (active)	3.38% (active)	-57.5% (active)	-85.1% (active)	0.624% (active)
CC[C@H](C)[C@@H](C(=O)OC)n1cc(CNC(=O)[C@@H](Cc2ccccc2)NC(=O)OCc2ccccc2)nn1	106%	99.9%	102%	97%	102%	104%	103%
COC(=O)/C(CCC=C(C)C)=C1\[C@@H](OC(C)=O)C[C@@]2(C)[C@H]1C[C@@H](O)[C@H]1[C@@]3(C)CC[C@H](NCCCNCCCCNCCCN)[C@@H](C)[C@@H]3CC[C@@]12C	80.4%	8.03% (active)	55.8%	95.6%	47.1%	52.1%	21.7%
NS(=O)(=O)c1ccc(CCN=C=S)cc1	63.8%	27.9%	-22.9% (active)	2.99% (active)	0.727% (active)	81.1%	8.37% (active)
COc1ccc(Cn2c(Br)c3c(c2-c2cc(OC)c(OC)c(OC)c2)CCc2sc(NC(=O)c4ccc(OC)cc4)nc2-3)cc1	96.1%	99.5%	96.2%	91.5%	90.8%	108%	94.2%

SMILES	growth (BT-549 breast)	growth (MDA-MB-435 melanoma)	growth (SW-620 colon)	growth (MCF7 breast)	growth (HCT-116 colon)	growth (HCC-2998 colon)	growth (KM12 colon)
COc1ccc(/C=C/C(=O)c2c(C)nc3ccccc3c2/C=C/c2ccccc2)c(OC)c1	89.2%	88.9%	80.5%	62.6%	51.5%	92.1%	87.4%
COc1ccc(Nc2cc(C)nc(NCc3ccccc3)n2)cc1	97.6%	18.5%	15%	11.1%	15.4%	21.2%	5.56% (active)
COC(=O)/C(CCC=C(C)C)=C1\[C@@H](OC(C)=O)C[C@@]2(C)[C@H]1C[C@@H](O)[C@H]1[C@@]3(C)CC[C@H](NCc4ccccc4)[C@@H](C)[C@@H]3CC[C@@]12C	76.2%	75.7%	63.5%	49.5%	20.2%	72.8%	72.9%
FC(F)(F)c1cccc(Nc2nc3ccccc3nc2Nc2cccc(C(F)(F)F)c2)c1	7.74% (active)	-71.8% (active)	-26.9% (active)	-57% (active)	-41.7% (active)	-55.1% (active)	-37.2% (active)
O=C(NCc1ccccc1)C1CN(c2ccc(Cl)cc2)N(c2ccc(Cl)cc2)C1=O (configuration not stated)	83.4%	3.28% (active)	60.8%	49.8%	83.8%	99.4%	59.8%
C=C(C)CCC(C)N1CCC(N2CCC(C(=O)NCCc3ccccc3)CC2)CC1 (configuration not stated)	64.5%	-18.5% (active)	45.2%	9.23% (active)	17.6%	131%	24.8%
Cc1ccc(C2CC(c3ccc(Nc4nc(NCCO)nc(Nc5ccc(Cl)cc5)n4)cc3)=NN2c2cc(Cl)cc(Cl)c2)cc1 (configuration not stated)	95.9%	98.8%	101%	88.2%	103%	111%	103%
O=c1c2cc(F)ccc2sc2c(Nc3ccncc3)nc3ccccc3c12	81.5%	-62.1% (active)	-74.6% (active)	-77.9% (active)	-48.9% (active)	75.9%	1.24% (active)
Clc1ncccc1Nc1ccc2nnc(-c3ccncc3)n2n1	108%	102%	103%	94.2%	101%	95.7%	101%
c1ccc(-c2ccc(-c3nc4ccccc4[nH]3)cc2)cc1	94.2%	82.4%	101%	76.3%	74.1%	88.3%	84.6%
COc1ccc(/C=C/C(=O)c2ccc3cc(OC)c(OC)cc3c2)cc1OC	33.9%	7.45% (active)	11.1%	25.9%	16.9%	48.6%	21.5%
Cn1c(/C=C(\C#N)c2cccc(C(F)(F)F)c2)nc2c(N3CCOCC3)nc(Cl)nc21	-13.1% (active)	-91.5% (active)	-68.8% (active)	-54.1% (active)	-85.5% (active)	14%	19.1%
O=C(Nc1ccc(N2CCNCC2)cn1)c1[nH]ncc1Nc1ncnc2sc3c(c12)CCC3	85.4%	-63.2% (active)	-76.1% (active)	-34% (active)	-75% (active)	33.8%	53.4%
CN(C)CCNc1cc(-c2ccccc2)nc2ccccc12	-77.8% (active)	-55.1% (active)	-79.8% (active)	-24.6% (active)	-71.4% (active)	-81.4% (active)	-23.8% (active)
COc1ccc(C)c2sc(N(Cc3cccnc3)C(=O)c3ccc(C#N)cc3)nc12	21.7%	10.1%	10.8%	3.83% (active)	13.2%	10.9%	18.2%
COc1ccc(-c2nnc(COc3ccc(C(=O)/C=C/c4ccco4)cc3)o2)cc1	79.2%	10.9%	31%	19.6%	-10.2% (active)	98.2%	18.2%
COc1cccc(C(=O)NC(c2ccc(C)cc2)c2cc(Cl)c3cccnc3c2O)c1 (configuration not stated)	12.3%	19.4%	14.1%	17.9%	19.2%	7.35% (active)	20.7%
O=C(Nc1ccc(N2CCNCC2)cn1)c1[nH]ncc1Nc1ncnc2sccc12	93.4%	-86.1% (active)	-89.2% (active)	20.1%	-68.2% (active)	52.6%	57.3%
N#C/C(=C1\SC(=O)CN1c1ccccc1)c1nc2ccccc2s1	103%	102%	93.5%	73.8%	89%	97.3%	98.4%
CCCCC(O)(c1ccc(Cl)cc1)C(CN1CCOCC1)c1ccc(Cl)cc1 (configuration not stated)	59.5%	26.2%	47.1%	17.7%	33.2%	24.6%	32.5%
COc1ccc2[nH]c(O)c(N=NC(=O)c3oc4ccccc4c3C)c2c1	70.1%	28.9%	35.1%	22.9%	-28.6% (active)	45.5%	43.8%
COc1cc(C(=O)O/N=C(\N)Cc2cccc3ccccc23)cc(OC)c1OC	56.4%	-85.2% (active)	-76.7% (active)	-85.7% (active)	-71.4% (active)	-82.5% (active)	-68.4% (active)
CC(C)Cn1c2c(c(=S)[nH]c1=O)CCC2	108%	98.9%	93.6%	109%	105%	123%	105%
C[C@@H](C(=O)NCCCC#Cc1cnc(Nc2ccc(C#N)cc2)nc1NC1CC1)N(C)C(=O)/C=C/CN(C)C	32.3%	24.5%	42.1%	17.3%	27.7%	64.5%	17.7%
O=C(NC1CCCCC1)C(c1cccs1)N(CCc1ccccc1)C(=O)c1ccco1 (configuration not stated)	103%	104%	96.1%	88.3%	82.9%	105%	98%
